Mcl1 Noxa PPI: Mcl-1/Noxa interaction inhibition; TR-FRET Mcl-1/Noxa peptide binding, 2 h; inhibition, % at 21.7 µM; 220,000 tested, 1.5% active; AID 1022;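 active = compounds that cut the protein-peptide binding signal by more than 50% relative to plate controls in a single-dose test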;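 note: His-tagged Mcl-1 with rhodamine Noxa BH3 peptide and terbium anti-His antibody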
Target sequence (Q07820 whole entry, looked up): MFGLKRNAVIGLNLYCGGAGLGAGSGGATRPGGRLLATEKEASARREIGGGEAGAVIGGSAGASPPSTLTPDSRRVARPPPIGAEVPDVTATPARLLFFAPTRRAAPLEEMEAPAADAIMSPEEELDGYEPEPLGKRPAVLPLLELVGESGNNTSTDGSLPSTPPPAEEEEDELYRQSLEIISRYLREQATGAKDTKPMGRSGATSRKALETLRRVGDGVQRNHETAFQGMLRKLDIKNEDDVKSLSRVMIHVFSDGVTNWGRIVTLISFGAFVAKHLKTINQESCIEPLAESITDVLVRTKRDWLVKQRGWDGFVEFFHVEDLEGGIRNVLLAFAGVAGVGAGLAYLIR
Calpain2 inh: calpain II (pig) inhibition | inhibition, % at 16 µM | 220,000 tested, 0.37% active | purified calpain II, fluorogenic peptide substrate, 30 min;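 active = inhibition above about 50%, limit read from the data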
NCF1 inh: blocks human p47phox regulatory protein of NADPH oxidases. P14598. p47phox/p22phox peptide binding, fluorescence polarization, 2 h. inhibition, % at 24.7 µM. 220,000 tested, 0.53% active. AID 1274;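 active = inhibition above about 30%, limit read from the data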
14-3-3 Bad PPI: disrupts binding of bovine 14-3-3 zeta to phospho-Bad peptide | P63103 | inhibition, % at 21.7 µM | 220,000 tested, 0.71% active | AID 781 | TR-FRET 14-3-3zeta/Dy647-pBad peptide displacement, 1 h;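 active = inhibition above about 70%, limit read from the data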
Target sequence (P63103 whole entry, looked up): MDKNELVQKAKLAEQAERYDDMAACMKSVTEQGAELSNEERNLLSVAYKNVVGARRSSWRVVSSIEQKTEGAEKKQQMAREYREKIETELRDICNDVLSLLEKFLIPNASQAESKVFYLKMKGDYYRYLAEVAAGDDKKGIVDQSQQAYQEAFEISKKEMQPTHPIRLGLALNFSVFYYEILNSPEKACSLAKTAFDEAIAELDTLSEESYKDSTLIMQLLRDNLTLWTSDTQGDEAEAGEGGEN
Mcl1-Bid inh: Mcl-1/Bid interaction inhibition. Q07820. inhibition, % at 21.7 µM. TR-FRET Mcl-1/Bid-Dy647 peptide binding, 1536-well. 220,000 tested, 0.97% active;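 active = compounds that cut the binding signal by more than half at the single screening dose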;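 note: His-tagged Mcl-1 with europium anti-His antibody binding Bid BH3 peptide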
Bim-Mcl-1: human Bim-Mcl-1 interaction inhibition; Bead-based flow cytometry, Bim peptide-Mcl-1 binding; inhibition, % at 10 µM; 190,000 tested, 0.1% active; AID 1009; in the data active = inhibition above about 40%
Numbers stand for hits; – = inactive; · = no result given; [ ] = dose if it differs, or a comment. Shown are actives, neighbours in structure and some others; about 3.4% of the full set was active somewhere.

SMILES	Mcl1 Noxa PPI	Calpain2 inh	NCF1 inh	14-3-3 Bad PPI	Mcl1-Bid inh	Bim-Mcl-1
CC(C)n1nc(C(=O)N2CCN(S(=O)(=O)c3cccs3)CC2)c2ccccc2c1=O	–	–	–	–	–	·
COC(=O)c1[nH]c2ccccc2c1NC(=O)c1ccccc1[N+](=O)[O-]	–	–	–	–	–	93
O=C(N/N=C/c1ccsc1)c1ccc2ccccc2n1	–	–	–	–	–	–
COC(=O)c1[nH]c2ccc(Br)cc2c1NC(=O)CN1CCCCC1CCO (stereo unspecified)	–	–	–	91	–	–
Cc1ccc(-n2[nH]c(C)c(/C=N/Nc3ccc([N+](=O)[O-])cc3[N+](=O)[O-])c2=O)cc1C	54.5	–	–	–	–	–
CCOC(=O)N1CCN(Cc2ccccc2F)CC1	·	–	–	–	–	–
NS(=O)(=O)c1ccc(N=Nc2ccc(=O)[nH]c2O)cc1	62.6	–	–	72.9	–	·
Cn1c(=NC(=O)COc2ccccc2)sc2ccccc21	–	–	–	–	–	–
O=c1[nH]c(=S)[nH]c(O)c1N=Nc1ccc(-c2ccccc2)cc1[N+](=O)[O-]	92	–	70	–	–	–
COC(=O)c1ccccc1NC(=O)c1cc(C2CC2)on1	–	–	–	–	–	–
O=C1NC(=NCc2ccccc2)S/C1=C/c1ccc(O)cc1	–	–	–	–	–	–
Cc1ccc(C23CC4CC(CC(C(=O)N5CCOCC5)(C4)C2)C3)cc1	–	–	–	–	57.5	–
Cc1cc(NCc2ccccn2)nc2ccccc12	–	–	–	–	–	–
CCCCC(c1nnnn1C1CCCC1)N1CCN(C2CCCC2)CC1 (stereo unspecified)	–	–	–	–	–	–
COC(=O)c1ccc2nc(Nc3nc4ccc(F)cc4s3)sc2c1	95	–	–	77	81	–
N=C1S/C(=C\c2ccccc2)C(=O)N1c1ccc(F)cc1	–	–	–	–	–	–
O=C(O)C1CCCCC1C(=O)NCCCn1ccnc1 (stereo unspecified)	–	–	36	–	–	–
Clc1cccc2sc(N3CCCCC3)nc12	–	–	–	–	–	–
COc1cccc(CN(C)CC(=O)Nc2cccc(S(N)(=O)=O)c2)c1OC	–	–	–	–	–	–
Cc1ccc(-c2nnc(-c3cc(C)on3)o2)cc1	–	–	–	–	–	·
O=C(Cn1cnc2scc(-c3cccc([N+](=O)[O-])c3)c2c1=O)NCc1ccco1	66.8	–	–	–	–	–
CC(NS(=O)(=O)c1cccc(Cl)c1)C(=O)N(C)C1CCN(C)CC1 (stereo unspecified)	52.6	–	–	–	–	–
Cc1cc(C)cc(OCC(=O)N/N=C/c2ccccn2)c1	–	–	–	–	–	·
N#CC1=C(S)N(c2ccccc2)C(c2ccc(-c3cccc(Cl)c3)o2)NC1=O (stereo unspecified)	69.0	–	–	–	–	–
CCOC(=O)CC(NC(=O)C1c2ccccc2Oc2ccccc21)c1ccccc1Cl (stereo unspecified)	–	–	–	–	–	–
SMILES	Mcl1 Noxa PPI	Calpain2 inh	NCF1 inh	14-3-3 Bad PPI	Mcl1-Bid inh	Bim-Mcl-1
COc1ccc(OC)c(/C=N/NC(=O)CSc2cc(C)nc3c(OC)cccc23)c1	–	–	–	86	–	–
CSc1ccccc1C(=O)C1CCCN(S(=O)(=O)c2c(C)noc2C)C1 (stereo unspecified)	–	–	–	–	–	–
CCOC(=O)c1cn(CC)c2ccc(S(=O)(=O)N3CC(C)CC(C)C3)cc2c1=O (stereo unspecified)	–	–	–	–	53.9	–
Cc1sc(NC(=O)c2sc3nc4c(C)cccc4cc3c2N)c(C#N)c1C	96	–	–	–	97	–
COC(=O)Cn1c(=O)c2c(n(Cc3ccccc3)c1=O)N/C(=C/c1ccc(Br)cc1)C2=O	54	–	–	–	–	·
O=S(=O)(Cc1cc(Cl)nc(-c2ccccc2)n1)c1ccccc1	–	–	–	–	–	–
CSc1nc(-c2ccccc2)nc(NC(C)=O)c1C(C)=O	–	–	–	–	–	–
O=C(O)C1Nc2c(C(=O)N3CCOCC3)cccc2C2C=CCC12 (stereo unspecified)	80	–	–	–	–	–
Fc1cccc(Nc2cc(-n3cccn3)ncn2)c1	–	–	–	–	–	–
O=c1oc2ccccc2cc1-c1csc(NN=C2CCCCC2)n1	–	–	–	–	–	–
Cc1ccc(NC(=O)c2noc(C(C)C)c2[N+](=O)[O-])cc1	–	58.2	–	–	–	–
O=c1[nH]cc([N+](=O)[O-])cc1Br	–	–	–	–	–	–
COc1ccc(CNC(=O)C/C(C)=N/NC(=O)COc2ccc(Br)cc2)cc1	–	–	–	–	–	–
CCCOC(=O)Nc1cc(OC)ccc1[N+](=O)[O-]	–	63.1	–	–	–	–
CCCC(=O)Nc1c2c(nc3ccccc13)N(c1ccccc1)CC2	–	–	–	–	–	–
CC(C)(C)c1ccc(CNc2ccc([N+](=O)[O-])cn2)cc1	–	79	–	–	–	–
CCOc1ccc(C(=O)NCc2ccccc2)cc1Br	–	–	–	–	–	–
Cc1ccc(CSc2nc3ccccc3c(=O)[nH]2)cc1	–	–	–	71.0	–	–
COc1ccc(OC)c(S(=O)(=O)Nc2ccc(Oc3ccccc3)cc2)c1	–	–	–	–	–	–
COc1ccc2nc(Cl)c(C#N)cc2c1	–	–	–	–	–	–
CCOc1cc(/C=C2/C(=N)N3C=CSC3=NC2=O)ccc1OCCCOc1ccccc1C	–	–	–	–	57	–
CC(=O)n1cc(C(C[N+](=O)[O-])SCCN)c2ccccc21 (stereo unspecified)	53	–	–	–	53	–
O=C(O)c1cccc(-n2cccc2/C=C2\NC(=O)N(Cc3ccc(F)cc3)C2=O)c1	–	–	–	–	–	–
CCN(CC)CCSc1nc(O)c(Cc2ccccc2)c(=O)n1-c1ccccc1	–	–	–	–	–	–
CCOC(=O)Cc1ncccc1C(=O)Nc1ccc(Oc2ccccc2)cc1	–	–	–	–	–	–
SMILES	Mcl1 Noxa PPI	Calpain2 inh	NCF1 inh	14-3-3 Bad PPI	Mcl1-Bid inh	Bim-Mcl-1
CCCCCCCC[n+]1cccc2c3ccccc3ccc21	–	–	–	–	–	–
CC(NS(C)(=O)=O)C(c1cccs1)N1CCN(c2ccc(F)cc2)CC1 (stereo unspecified)	–	–	–	–	–	–
COc1ccc(OC)c(/C=N\NC(=O)CSc2nnc(CCCc3ccc(OC)c(C)c3)o2)c1	–	–	–	–	–	–
Cc1ccc2c(n1)sc1c(-c3ccc(Br)cc3)c(C#N)c(N)nc12	–	–	–	–	–	–
CCOc1ccc(Nc2ncnc3c2cnn3Cc2ccccc2)cc1	–	–	–	80.3	–	–
CCCC(c1nnnn1C1CCCCC1)N1CCN(C2CCCC2)CC1 (stereo unspecified)	–	–	–	–	51	–
COC(=O)C1C(c2ccc(N(C)C)cc2)C(C(=O)OC)S(=O)(=O)CS1(=O)=O (stereo unspecified)	–	–	–	–	–	–
O=C1/C(=C/C=C/c2ccco2)SC(=S)N1NS(=O)(=O)c1ccccc1	111	–	–	89	74	·
